An excerpt weighted towards active compounds, which were near 6.5% of everything screened.
FMDV inh = High Throughput Screening for Foot and Mouth Disease Virus Antivirals; FMDV antiviral cell-based qHTS; Potency, µM (series often up to 57.9 µM), usual class: inhibitors; hit rate 1.2% among 410,000; AID 1159524, 2015; calls by dose curve; tested in HEK293T cells; further: read-out not given here; nearly all actives have a fitted effect of over 45% in size
Vaccinia Venus = qHTS for Stage-Specific Inhibitors of Vaccinia Orthopoxvirus: Venus Reporter Primary qHTS | Vaccinia virus Venus reporter expression, fluorescence | Potency, µM (highest dose often 36.5 µM), most hits filed as inhibitors | hit rate 0.46% among 330,000; calls by dose curve; tested in A549 cells; further: nearly all actives have a fitted effect of over 30% in size
LASV entry inh = qHTS for Inhibitors of binding or entry into cells for Lassa Virus. hit rate 1.2% among 300,000. Potency, µM (series often up to 37.9 µM), most hits filed as inhibitors. Lassa virus pseudotype entry inhibition, cell reporter; calls by dose curve; tested in HEK293 cells; further: nearly all actives have a fitted effect of over 50% in size
MARV entry inh = qHTS for inhibitors of binding or entry into cells for Marburg Virus; Marburg virus pseudotyped entry inhibition, cell reporter; Potency, µM (titrated, usually from 37.8 µM), hits mostly inhibitors; hit rate 1.8% among 300,000; AID 540276, 2011; calls by dose curve; tested in HEK293 cells
Vaccinia mCherry = qHTS for Stage-Specific Inhibitors of Vaccinia Orthopoxvirus: mCherry Reporter Primary qHTS | AID 720579, 2013 | Vaccinia virus mCherry reporter infection, fluorescence | Potency, µM (top dose mostly 36.5 µM), usual class: inhibitors | hit rate 0.63% among 310,000; calls by dose curve; tested in A549 cells; further: nearly all actives have a fitted effect of over 35% in size
HCMV antiviral = qHTS Assay for inhibitors of the human cytomegalovirus (HCMV); AID 1259415, 2018; hit rate 4.5% among 410,000; HFF cells, HCMV-luciferase reporter, 72 h; stronger effect = lower value; activity change, negative = inhibition, % at 57.5 µM; in the data active means activity change below about -60%; inconclusive means no clear call, values can overlap the other calls; inactive means above about -39%
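Human foreskin fibroblasts infected with luciferase-reporter HCMV at MOI 1 PFU/cell, compounds at two doses. Luciferase measured 72 h post infection; normalized to buffer-only basal and Salinomycin (10uM) controls.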
Hits are given with their value; - = inactive; ? = inconclusive; . = no result shown.

SMILES | FMDV inh | Vaccinia Venus | LASV entry inh | MARV entry inh | Vaccinia mCherry | HCMV antiviral
Cc1[nH]c2c(ccc3cccnc32)c1C | - | - | - | - | - | -
COC(=O)c1ccc(OCC(=O)c2ccc(O)cc2O)cc1 | - | . | ? | - | . | -61
O=C([O-])c1ccccc1-[n+]1c(-c2ccccc2)cc(-c2ccccc2)cc1-c1ccccc1 | ? | - | . | . | - | ?
CCC(=O)Nc1ccc(-c2ccc(NC(=O)CC)c(OC)c2)cc1OC | - | - | . | . | ? | ?
Cn1nnnc1SCCCNCc1cc(Br)ccc1OCc1ccccc1F | ? | - | - | ? | - | ?
CCc1cccc(C)c1NC(=S)N(CCOC)C(C)c1ccco1 (stereo unspecified) | - | - | - | - | - | -66
COc1ccc(S(=O)(=O)N2CCOCC2)cc1NC(=O)CSc1nnnn1C1CC1 | - | - | - | - | - | -60
C/C(=N\NC(=O)C1COc2ccccc2O1)c1ccccn1 (stereo unspecified) | - | ? | 11.2µM | ? | 4.47µM | -102.2
COc1ccc(N(CC(=O)NCCSc2ccccn2)S(C)(=O)=O)cc1 | - | . | - | - | . | -
Cc1cccc(NC(=O)c2ccccc2C(=O)Nc2cccc(C)c2)c1 | - | - | - | ? | - | -
CCOc1ccc(/C=N/n2c(SC)nnc(C(C)(C)C)c2=O)cc1 | - | - | 10µM | - | . | -
Oc1c(C(Nc2cccc(C(F)(F)F)c2)c2ccncc2)ccc2cccnc12 (stereo unspecified) | - | ? | ? | ? | ? | -99
Cc1ccc(-c2nc3cc(Br)cnc3nc2-c2ccc(C)cc2)cc1 | ? | - | ? | 3.16µM | - | -
CCOc1ccccc1NC(=O)C(CC(C)C)NC(=O)C1CCCCC1 (stereo unspecified) | - | . | - | - | . | -
Cc1ccc(C)n1-c1ccc(N2CCOCC2)cc1 | - | . | - | - | . | -73.2
O=C(Nc1cc(Sc2ccccn2)cc([N+](=O)[O-])c1)c1cccc(Cl)c1 | 25µM | ? | - | ? | - | ?
O=C(c1ccco1)N1CCN(C(=O)c2cnn3c2NC(c2cccs2)CC3C(F)(F)F)CC1 (stereo unspecified) | - | - | - | - | - | -
CCOc1ccc(NC(=O)Nc2cccn(Cc3ccccc3)c2=O)cc1 | ? | ? | ? | - | ? | -84
Cc1cccc(NC(=O)c2cc(Cl)ccc2[N+](=O)[O-])c1 | - | ? | - | ? | 6.31µM | -83.5
NC(=O)C(C(=O)/C=C/c1ccc(Cl)cc1)=C1SCCS1 | ? | . | . | . | . | -101
CN1CCCCC(NC(=O)c2ccc(F)cc2)C1=O (stereo unspecified) | . | . | . | . | . | -
C/C(=N\NC(=O)c1cccc2ccccc12)c1ccccn1 | - | - | 7.9µM | ? | ? | -96
CC(=O)N1CCC[C@H]1C(=O)NCC1Cc2cc(F)cc(-c3ccc(F)c(C)c3)c2O1 (stereo partly specified) | - | - | . | . | - | .
CC(C)Sc1ncc(Cl)c(C(=O)Nc2ccc(S(=O)(=O)N3CCCCC3)cc2)n1 | - | - | - | ? | - | -
COC(=O)CC=C1c2ccccc2C[C@H](OC)[C@@H]1C | . | . | . | - | . | .
SMILES | FMDV inh | Vaccinia Venus | LASV entry inh | MARV entry inh | Vaccinia mCherry | HCMV antiviral
O=C(CSc1nc2scc(-c3ccco3)c2c(=O)n1-c1ccccc1)N1CCOCC1 | - | . | 4.11µM | ? | . | -
C/C(=N\NC(N)=S)c1ccc2c(c1)OCCO2 | - | ? | - | - | ? | -
FC(F)Oc1ccc(-n2cc(-c3ccccc3)[n+]3c2CCCCC3)cc1 | ? | - | ? | ? | - | -
CCOC(=O)c1sc(N(Cc2ccccc2)C(=O)CCl)nc1C | ? | - | 18.3µM | ? | - | -
Oc1cc(NCc2ccc(F)cc2)cc2cccnc12 | - | . | . | . | . | -93
COc1ccc(NC(=O)c2c(C)nn(Cc3ccccc3)c2Cl)cc1S(=O)(=O)N1CCOCC1 | ? | . | . | . | . | -72.0
O=[N+]([O-])c1cccc(N=Nc2ccc(O)cc2O)c1 | - | ? | ? | 2.82µM | ? | -79.7
COc1ccc(C(c2nnnn2Cc2ccccc2)N2CCC(n3c(=O)[nH]c4ccccc43)CC2)cc1 (stereo unspecified) | - | - | . | . | - | -65
O=C1NC(=O)C2(CCCc3ccc(N(CCCl)CCCl)cc32)N1 (stereo unspecified) | - | - | ? | ? | - | -81
Cc1ccc(NC(=O)c2cc(-c3cccs3)nc3ccccc23)c(C)c1 | ? | - | - | ? | - | -
CCCc1c(C)c2ccc(O)c(CN3CCN(c4ccc(F)cc4)CC3)c2oc1=O | ? | - | - | - | - | -
COc1ccc(-n2nnnc2C(c2cc3ccccc3o2)N2CCC(n3c(=O)[nH]c4ccccc43)CC2)cc1 (stereo unspecified) | ? | ? | . | . | ? | -100
O=C(CSc1nnc(-c2cccnc2)s1)Nc1ccnc2ccccc12 | ? | - | ? | ? | ? | -92
O=C(Nc1ccccc1)c1cccn(Cc2ccccc2)c1=O | - | - | ? | ? | - | -
N#Cc1cc([N+](=O)[O-])c2sc(C(N)=O)[n+]([O-])c2c1 | . | . | ? | - | . | .
N=c1c[n+](CC23CC4CC(CC(C4)C2)C3)[n-]o1 | - | - | - | - | . | -74.9
COc1ccc(C(c2nnnn2-c2ccc(OC)cc2)N2CCC(n3c(=O)[nH]c4ccccc43)CC2)cc1 (stereo unspecified) | ? | - | . | . | - | -61
CCC(=O)c1ccc(OCc2ccccc2)c(OC)c1 | - | - | ? | ? | - | -
Brc1ccc2ncnc(Nc3cccc4ccccc34)c2c1 | . | - | ? | ? | - | -66.3
O=S(=O)(Nc1ccc2nc(-c3cccc(Cl)c3)nn2c1)c1ccco1 | . | . | . | . | . | -
O=C(CCNS(=O)(=O)c1ccc2c(c1)CCCC(=O)N2)Nc1cccc(Cl)c1 | - | - | - | . | - | -
Cc1cccc(C)c1-n1nnnc1C(c1cccs1)N1CCC(n2c(=O)[nH]c3ccccc32)CC1 (stereo unspecified) | ? | - | . | . | - | -77
COc1ccc(C(=O)NCCSc2ccccn2)cc1 | ? | - | 14µM | ? | . | -
CNCCN(C)c1nc(-c2cccs2)nc2ccccc12 | . | - | . | . | - | .
Cc1ccc(N2C(=O)CSC23C(=O)N(CC(=O)Nc2ccc(C)cc2C)c2ccccc23)cc1 (stereo unspecified) | - | - | - | . | - | -
SMILES | FMDV inh | Vaccinia Venus | LASV entry inh | MARV entry inh | Vaccinia mCherry | HCMV antiviral
CSC1=NCCN1C(=O)c1c(F)cccc1Cl | - | - | - | ? | - | -99.7
Cc1cccc2sc(NNC(=O)c3cc(-c4cccs4)nc4ccccc34)nc12 | ? | - | ? | - | ? | -68
O=C(c1ccco1)n1nc(-c2ccc(Cl)cc2)nc1NCc1ccc(F)cc1 | - | - | - | - | - | -
CC1(C(=O)Nc2cccc(Oc3ccccc3)c2)Cc2c(-c3ccc4c(c3)OCO4)ccnc2O1 (stereo unspecified) | - | - | . | . | - | -67
Cc1ccc2nc(SCC(=O)c3ccc4c(c3)NC(=O)CO4)[nH]c2c1 | - | - | - | - | - | -
COc1ccc(CN(C2CCCC2)S(=O)(=O)c2ccccc2Br)cc1 | . | . | . | 12.5µM | . | .

Bioassay records as filed in PubChem.
